In PubChem BioAssay:
Where “and” joins values, the source holds several entries; their conditions need not be identical. Equal values may be shown once. Calls of active or inactive are those of the source.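 How the source made its calls, unless noted: active means thallium flux through the channel raised or lowered by more than 3 SD from vehicle-only wells, actives on both sides; inactive means the rest.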

Experiments:
[1] = Wnt pathway potentiators raising nuclear beta-catenin – imaging, WNT3A-conditioned medium, mouse C2C12, NPC library, primary screen (AID 1117326; in the data active means nuclear beta-catenin stimulation mostly above about 4.2%, no sharp cut-off; inactive means mostly below about 10%); details: stronger effect = higher value
[2] = stimulators of insulin release from INS-1E, primary screen, cell-based, 5 mM glucose, NPC library (AID 1117329;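 active means compound raises insulin release from rat beta cells at 5 mM glucose, no numeric limit stated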); details: rat INS-1E insulin secretion, at 10 µM, stronger effect = higher value
[3] = growth inhibition of GSK3B-pretreated HCT116 cells – cell-based, CellTiter-Glo, 0.2 to 20 µM (AID 1117336;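 active means compounds lowering colon cancer cell viability after pretreatment blocking the GSK3B kinase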); details: HCT116 viability after GSK3B inhibitor, at 20 µM, stronger effect = higher value
[4] = inhibition of endothelial tube formation, primary screen, imaging, VEGF stimulated, CD31 staining, tube area, NPC library (AID 1117340;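 active means compound that reduces growth-factor-driven endothelial tube area in a mixed cell culture, no cutoff stated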); details: VEGF-stimulated ADSC/ECFC co-culture, at 10 µM, stronger effect = higher value
[5] = GLP1 release stimulators, primary, NCI-H716, NPC library (AID 1117341;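 active means compound raises GLP1 secretion from the human gut endocrine cells, with no numeric limit stated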); details: NCI-H716 cells, at 10 µM, stronger effect = higher value
[6] = HCT116 colon cancer cell growth inhibition, primary screen, CellTiter-Glo luminescence, NPC library (AID 1117342;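 active means compounds that lower survival of HCT116 colon cancer cells in the luminescence readout, no numeric limit stated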); details: at 20 µM (top of the series)
[7] = reduced SW480 viability measured with CellTiter-Glo, NPC library, primary (AID 1117343;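 active means compounds that lower viability of the colon cancer cells in the luminescence readout, with no numeric limit stated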); details: CellTiter-Glo luminescence; at 20 µM (top of the series)
[8] = NPC library primary testing for decreased DLD-1 cell viability via CellTiter-Glo (AID 1117346;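 active means compounds that lower survival of DLD-1 colon cancer cells in the luminescence readout, no cutoff given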); details: DLD-1 viability, CellTiter-Glo luminescence; at 20 µM (top of the series)
[9] = target: 6-phosphogluconate dehydrogenase, decarboxylating (Homo sapiens) (UniProt P52209); experiment: inhibition of human phosphogluconate dehydrogenase – biochemical, recombinant enzyme, NADPH absorbance, primary screen (AID 1159550;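 active means at least 20% inhibition of 6-phosphogluconate dehydrogenase activity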); details: recombinant 6PGD, NADPH absorbance 341 nm; at 10 µM; stronger effect = higher value
[10] = EMT-state selective cytotoxicity in co-culture – imaging, PC-3E GFP, TEM4-18 mCherry, primary screen (AID 1345086;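 active means compounds killing one labelled cell type while sparing the other, by normalised counts and ratio limits, not self-fluorescent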;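 on all read-outs here: cells exposed to compound for 72 h before imaging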;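 on red/green cell ratio (normalised): normalised mesenchymal count divided by normalised epithelial count so high means epithelial killing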); details: PC-3E GFP / TEM4-18 mCherry co-culture, imaging cell counts, at 1 µM; for red/green cell ratio (normalised): actives lie on both sides, counts scaled to control wells, 1 = unselective
[11] = viability loss with induced miR-34 in A549 – imaging, A549 dox-inducible miR-34, nuclei and caspase counts, primary screen (AID 1347080;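 active means compounds whose cell count with miR-34 switched on is under 0.7 times the count with it off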); details: A549 miR-34 inducible, Hoechst nuclei count, 48 h
[12] = MELAS cybrid and Rieske KO viability enhancers – cell-based, MELAS cybrids, Rieske KO mouse fibroblasts, CellTiter-Glo, primary screen (AID 1508586;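 active means mean z-score across replicates of 1.96 or higher in either the MELAS or the Rieske mutant cell line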;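 further: z relative to plate mean and SD of compound and empty wells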); details: low glucose
[13] = target: NAD(+) hydrolase SARM1 (Homo sapiens) (UniProt Q6SZW1); experiment: blocking NAD cleavage by SARM1 SAM-TIR – cell lysate, NAD-Glo luminescence (AID 1508614;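 active means compound whose remaining NAD level is above about 45 nM, limit read from the data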); details: SAM-TIR HEK293T lysate NADase, at 1 µM, stronger effect = higher value
F380Y = experiment: BK channel mutant inhibitors and activators – cell-based, U2OS BacMam, thallium flux, beta subunits, selectivity assay, profiling panel (AID 1259406); details: U2OS BacMam BK variants, at 30 µM;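 further: initial slope of Thallos dye fluorescence rise after thallium is added; log ratio against the mean of 0.3% DMSO vehicle wells on the same plate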
F380Y/beta1 = experiment: as above; details: U2OS BacMam BK variants, at 30 µM
F380Y/beta2Delta = experiment: as above; details: U2OS BacMam BK variants, at 30 µM
F380Y/beta4 = experiment: as above; details: U2OS BacMam BK variants, at 30 µM
[14] = target: Calcium-activated potassium channel subunit alpha-1 (Homo sapiens) + Leucine-rich repeat-containing protein 26 (Homo sapiens) (UniProt Q12791+Q2I0M4); experiment: as above; details: U2OS BacMam BK variants, F380Y/Slo1WT/gamma1, at 30 µM
R275C = experiment: as above; details: U2OS BacMam BK variants, at 30 µM
[15] = measured here: epithelial PC-3E GFP cell survival
[16] = measured here: mesenchymal TEM4-18 mCherry cell survival
[17] = stronger effect = lower value, cell number ratio, induced over uninduced
[18] = measured here: relative caspase fold change +Dox/-Dox
[19] = measured here: total cells with miR-34 induction, stronger effect = lower value
[20] = measured here: total cells without miR-34 induction
[21] = MELAS cybrid survival, CellTiter-Glo 48 h, stronger effect = higher value
[22] = Rieske KO mouse fibroblast survival, CellTiter-Glo 72 h

Chain of Calcium-activated potassium channel subunit alpha-1 (Homo sapiens) + Leucine-rich repeat-containing protein 26 (Homo sapiens) (Q2I0M4 whole entry, looked up, one chain of several): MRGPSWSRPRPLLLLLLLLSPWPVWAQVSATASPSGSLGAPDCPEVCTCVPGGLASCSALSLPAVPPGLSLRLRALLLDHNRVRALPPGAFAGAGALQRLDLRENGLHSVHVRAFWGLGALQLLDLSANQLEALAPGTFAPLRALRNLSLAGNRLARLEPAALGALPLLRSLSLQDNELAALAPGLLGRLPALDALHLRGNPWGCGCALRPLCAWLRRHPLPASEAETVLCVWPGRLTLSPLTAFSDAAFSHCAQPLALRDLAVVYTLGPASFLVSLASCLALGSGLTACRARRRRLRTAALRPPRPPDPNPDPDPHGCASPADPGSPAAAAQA
Chain of NAD(+) hydrolase SARM1 (Homo sapiens) (Q6SZW1 whole entry, looked up): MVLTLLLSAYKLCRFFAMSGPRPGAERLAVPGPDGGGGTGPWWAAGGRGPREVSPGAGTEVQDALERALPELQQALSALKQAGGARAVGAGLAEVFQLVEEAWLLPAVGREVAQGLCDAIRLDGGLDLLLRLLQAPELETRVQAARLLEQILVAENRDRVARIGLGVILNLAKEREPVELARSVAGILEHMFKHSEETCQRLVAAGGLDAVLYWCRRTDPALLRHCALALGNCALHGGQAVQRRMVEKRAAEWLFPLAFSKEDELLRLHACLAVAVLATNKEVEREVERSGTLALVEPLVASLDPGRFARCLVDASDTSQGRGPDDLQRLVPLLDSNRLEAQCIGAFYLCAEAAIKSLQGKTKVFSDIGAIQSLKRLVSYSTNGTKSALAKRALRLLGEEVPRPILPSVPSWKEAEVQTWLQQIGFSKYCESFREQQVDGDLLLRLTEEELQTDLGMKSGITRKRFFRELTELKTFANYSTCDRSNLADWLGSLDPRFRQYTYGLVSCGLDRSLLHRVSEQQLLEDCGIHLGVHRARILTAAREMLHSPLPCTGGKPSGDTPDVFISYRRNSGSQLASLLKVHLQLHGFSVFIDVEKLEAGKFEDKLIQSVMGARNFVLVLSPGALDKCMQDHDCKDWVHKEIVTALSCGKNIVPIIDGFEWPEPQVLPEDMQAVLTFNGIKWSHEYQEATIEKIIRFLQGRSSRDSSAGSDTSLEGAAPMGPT
Chain of 6-phosphogluconate dehydrogenase, decarboxylating (Homo sapiens) (P52209 whole entry, looked up): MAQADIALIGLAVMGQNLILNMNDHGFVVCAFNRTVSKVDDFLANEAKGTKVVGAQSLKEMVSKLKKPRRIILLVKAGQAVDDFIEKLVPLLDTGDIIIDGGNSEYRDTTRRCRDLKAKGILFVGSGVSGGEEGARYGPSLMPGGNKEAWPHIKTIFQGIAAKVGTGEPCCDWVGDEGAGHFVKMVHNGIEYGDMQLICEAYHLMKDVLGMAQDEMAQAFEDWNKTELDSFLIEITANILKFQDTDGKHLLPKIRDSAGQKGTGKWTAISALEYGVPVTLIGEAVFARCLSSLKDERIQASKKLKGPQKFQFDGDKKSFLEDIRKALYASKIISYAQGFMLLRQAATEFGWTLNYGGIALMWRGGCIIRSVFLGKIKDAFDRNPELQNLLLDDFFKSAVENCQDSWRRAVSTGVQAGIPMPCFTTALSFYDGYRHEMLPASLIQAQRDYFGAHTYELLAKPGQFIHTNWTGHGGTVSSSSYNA

NCc1ccc(S(N)(=O)=O)cc1
0.74: normalised cell number [10, 15] | normalised cell number [10, 16]
-0.0568: z-score [12, 22]
active: insulin secretion stimulation [2] -0.5%
inactive: nuclear beta-catenin stimulation ([1]; at 10 µM) 0.8% | viability decrease [3] 1.95% | tube area decrease [4] 8.4% | GLP1 secretion stimulation [5] 1.9% | inhibition of viability [6] 7% | viability decrease (inhibition) [7] 14.1% | viability decrease (inhibition) [8] 13.8% | inhibition [9] -1.59% | red/green cell ratio (normalised) [10] 1 | fold change [11, 17] 0.973 and 0.954 and 0.851 | z-score [12, 21] 0.171 | remaining NAD [13] 10 nM | log fold change Tl+ flux (F380Y) 0.0308 | log fold change Tl+ flux (F380Y/beta1) 0.0173 | log fold change Tl+ flux (F380Y/beta2Delta) -0.0418 | log fold change Tl+ flux (F380Y/beta4) -0.0354 | log fold change Tl+ flux [14] 0.00552 | log fold change Tl+ flux (R275C) 0.00729
11100 and 8530 and 11400: cell count [11, 19]
0.2%: nuclear beta-catenin stimulation ([1]; stimulation, at 2 µM)
11400 and 8940 and 13400: cell count [11, 20]
2.25 and 1.29 and 0.783: fold change [11, 18]

O=C1C(CCS(=O)c2ccccc2)C(=O)N(c2ccccc2)N1c1ccccc1 (stereo not given)
11300 and 8240 and 10300: cell count [11, 19]
0.93: normalised cell number [10, 15]
0.23: z-score [12, 22]
1.95 and 1.38 and 4.04: fold change [11, 18]
1.24: normalised cell number [10, 16]
inactive: nuclear beta-catenin stimulation ([1]; at 10 µM) 0.9% | insulin secretion stimulation [2] 2.6% | viability decrease [3] -21% | tube area decrease [4] 1% | GLP1 secretion stimulation [5] -0.7% | inhibition of viability [6] -1.5% | viability decrease (inhibition) [7] 15.3% | viability decrease (inhibition) [8] -15.6% | inhibition [9] -6.96% | red/green cell ratio (normalised) [10] 1.33 | fold change [11, 17] 1.01 and 1 and 0.826 | z-score [12, 21] 0.278 | remaining NAD [13] 10 nM | log fold change Tl+ flux (F380Y) -0.0134 | log fold change Tl+ flux (F380Y/beta1) 0.0248 | log fold change Tl+ flux (F380Y/beta2Delta) 0.0447 | log fold change Tl+ flux (F380Y/beta4) 0.0952 | log fold change Tl+ flux [14] 0.000816 | log fold change Tl+ flux (R275C) -0.0788
11300 and 8200 and 12500: cell count [11, 20]
0%: nuclear beta-catenin stimulation ([1]; stimulation, at 2 µM)

COc1ccc(OC)c(C(O)CNC(=O)CN)c1 (stereo not given)
inactive: nuclear beta-catenin stimulation ([1]; at 10 µM) 3.8% | insulin secretion stimulation [2] 2.7% | viability decrease [3] 17.9% | tube area decrease [4] -15.2% | GLP1 secretion stimulation [5] 0.7% | inhibition of viability [6] -0.9% | viability decrease (inhibition) [7] -26.4% | viability decrease (inhibition) [8] 0.7% | inhibition [9] -19.4% | red/green cell ratio (normalised) [10] 1.18 | fold change [11, 17] 0.924 and 0.912 and 0.855 | z-score [12, 21] 0.0363 | remaining NAD [13] 10 nM | log fold change Tl+ flux (F380Y) -0.028 | log fold change Tl+ flux (F380Y/beta1) 0.0228 | log fold change Tl+ flux (F380Y/beta2Delta) -0.0267 | log fold change Tl+ flux (F380Y/beta4) 0.0115 | log fold change Tl+ flux [14] 0.0303 | log fold change Tl+ flux (R275C) -0.0312
9350 and 8590 and 11100: cell count [11, 19]
4.9%: nuclear beta-catenin stimulation ([1]; stimulation, at 2 µM)
1.01: normalised cell number [10, 15]
-0.177: z-score [12, 22]
1.2: normalised cell number [10, 16]
10100 and 9420 and 12900: cell count [11, 20]
2.18 and 0.75 and 3.91: fold change [11, 18]

CC(=O)Nc1nnc(S(N)(=O)=O)s1
1.17: normalised cell number [10, 16]
-0.2%: nuclear beta-catenin stimulation ([1]; stimulation, at 2 µM)
inactive: nuclear beta-catenin stimulation ([1]; at 10 µM) 0.1% | insulin secretion stimulation [2] -1.1% | viability decrease [3] -1.8% | tube area decrease [4] -16.7% | GLP1 secretion stimulation [5] 1.4% | inhibition of viability [6] 1.7% | viability decrease (inhibition) [7] 31.5% | viability decrease (inhibition) [8] 6.2% | inhibition [9] -4.83% | red/green cell ratio (normalised) [10] 1.26 | z-score [12, 21] -0.627 | remaining NAD [13] 10 nM | log fold change Tl+ flux (F380Y) 0.0439 | log fold change Tl+ flux (F380Y/beta1) 0.0405 | log fold change Tl+ flux (F380Y/beta2Delta) 0.0368 | log fold change Tl+ flux (F380Y/beta4) 0.0426 | log fold change Tl+ flux [14] -0.0199 | log fold change Tl+ flux (R275C) 0.0184
0.11: z-score [12, 22]
0.92: normalised cell number [10, 15]

CCCCC1=NC2(CCCC2)C(=O)N1Cc1ccc(-c2ccccc2-c2nn[nH]n2)cc1
inactive: nuclear beta-catenin stimulation ([1]; at 10 µM) 1.9% | insulin secretion stimulation [2] 1.8% | viability decrease [3] -43% | tube area decrease [4] -17.7% | GLP1 secretion stimulation [5] -0.1% | inhibition of viability [6] -0.43% | viability decrease (inhibition) [7] -11.7% | viability decrease (inhibition) [8] -12.4% | inhibition [9] -3.55% | red/green cell ratio (normalised) [10] 1.43 | fold change [11, 17] 0.939 and 0.866 | z-score [12, 21] -0.829 | remaining NAD [13] 10 nM | log fold change Tl+ flux (F380Y) 0.0685 | log fold change Tl+ flux (F380Y/beta2Delta) 0.0508 | log fold change Tl+ flux (F380Y/beta4) 0.0736 | log fold change Tl+ flux [14] -0.00804 | log fold change Tl+ flux (R275C) 0.00561
7090 and 11900: cell count [11, 19]
7550 and 13800: cell count [11, 20]
-0.504: z-score [12, 22]
1.55 and 6.32: fold change [11, 18]
0.1%: nuclear beta-catenin stimulation ([1]; stimulation, at 2 µM)
0.82: normalised cell number [10, 15]
1.18: normalised cell number [10, 16]
active: log fold change Tl+ flux (F380Y/beta1) 0.0995

CCCCNC(=O)NS(=O)(=O)c1ccc(C)cc1
3.2%: nuclear beta-catenin stimulation ([1]; stimulation, at 2 µM)
1.15: normalised cell number [10, 16]
-0.151 and -0.133 and 0.0575: z-score [12, 22]
1.03: normalised cell number [10, 15]
inactive: nuclear beta-catenin stimulation ([1]; at 10 µM) 0.2% | insulin secretion stimulation [2] 3.85% | viability decrease [3] -5.6% | tube area decrease [4] 5.7% | GLP1 secretion stimulation [5] 6.7% | inhibition of viability [6] -6.5% | viability decrease (inhibition) [7] -6% | viability decrease (inhibition) [8] -5.4% | inhibition [9] -14.4% | red/green cell ratio (normalised) [10] 1.12 | z-score [12, 21] -0.283 and 0.394 and 0.614 | remaining NAD [13] 10 nM | log fold change Tl+ flux (F380Y) -0.00894 | log fold change Tl+ flux (F380Y/beta1) 0.0157 | log fold change Tl+ flux (F380Y/beta2Delta) 0.0378 | log fold change Tl+ flux (F380Y/beta4) 0.00157 | log fold change Tl+ flux [14] -0.0258 | log fold change Tl+ flux (R275C) -0.0266

CN(C)CCOC(C)(c1ccccc1)c1ccccn1 (stereo not given)
1.53: normalised cell number [10, 16]
-0.9%: nuclear beta-catenin stimulation ([1]; stimulation, at 2 µM)
inactive: nuclear beta-catenin stimulation ([1]; at 10 µM) 1.1% | insulin secretion stimulation [2] 11.2% | viability decrease [3] 7.4% | tube area decrease [4] -15.5% | GLP1 secretion stimulation [5] 1% | inhibition of viability [6] 22.7% | viability decrease (inhibition) [7] 28.1% | viability decrease (inhibition) [8] -4.8% | inhibition [9] 1.67% | red/green cell ratio (normalised) [10] 1.11 | z-score [12, 21] 0.438 and -0.212 and 0.265 | remaining NAD [13] 10 nM | log fold change Tl+ flux (F380Y) -0.0291 | log fold change Tl+ flux (F380Y/beta1) -0.0273 | log fold change Tl+ flux (F380Y/beta2Delta) -0.0218 | log fold change Tl+ flux (F380Y/beta4) 0.0181 | log fold change Tl+ flux [14] -0.0144 | log fold change Tl+ flux (R275C) -0.00524
-0.4 and -0.135 and 0.109: z-score [12, 22]
1.38: normalised cell number [10, 15]
